ChEMBL document CHEMBL3988442, “University of Dundee, Small-Polar-MMV Screening Library” (2021)
Among all 48,000 compounds or so, about 13,000 (27%) showed an effect of 50% or more. This is one part of the list.

Test system: Wolbachia pipientis
Assay: Anti-Wolbachia Cell-Based Screen
Assay type: functional
Design: scale not given: in the data most compounds retested in dose-response had high values
Conditions: 5 µM

Row | SMILES | Percent Effect
1 | Cc1c(C(=O)N2CC(=O)N(C)C2)nnn1-c1cccc2cccnc12 | -0.5272%
2 | COC(=O)c1cccc(C(=O)NCc2ccc3c(c2)CCCN3C)c1 | 93.26%
3 | Cc1nn(C)c(C)c1C1CCCN1CC(=O)NCc1ccccn1 (stereo not given) | 103.7%
4 | CC1CCN(C(=O)C2CCCN(C(=O)Nc3ccccn3)C2)CC1 (stereo not given) | -1.039%
5 | N#Cc1cccc(S(=O)(=O)NC(=O)COc2ccc3c(c2)CCC3)c1 | -8.201%
6 | CCc1cnc(N2CCCC(CCC(N)=O)C2)nc1 (stereo not given) | 109.3%
7 | Cc1cc(N2CCC(N3CCOCC3)C2)n2nc(C)c(C)c2n1 (stereo not given) | -1.501%
8 | Cc1cc(C)c(CN2CCCC23Cc2ccccc2CNC3=O)c(C)c1 (stereo not given) | 111.5%
9 | CCn1c(C2CCN(C(=O)c3cc(C4CC4)on3)CC2)nn(C)c1=O | 94.75%
10 | O=C(NCCc1ccccc1)N1CCCCC1C1OCCO1 (stereo not given) | 1.192%
11 | CCN(Cc1ccc2c(c1)OCO2)C(=O)CCc1c(C)nc(C)[nH]c1=O | -8.876%
12 | Cc1[nH]ccc1C(=O)N1CCC(c2nnc(Cn3ccnc3)n2C)CC1 | 6.251%
13 | CC(C)OC(=O)N1CCCC(c2nccn2Cc2ccncc2)C1 (stereo not given) | -3.54%
14 | CS(=O)(=O)N1CCOCC2(CN(Cc3ccco3)CCO2)C1.O=C(O)C(F)(F)F (stereo not given) | -8.773%
15 | Cc1nnc2ccc(C(=O)N3CCSC(C)(C)C3)cn12 | -5.569%
16 | Cc1ccc(F)c(OC2(C(=O)O)CCN(C(=O)C3CCCC3)CC2)c1 | -29.08%
17 | CC1=C(c2ccc(C(C)C)cc2)S(=O)(=O)N=C1N1CCc2ccccc21 | 127.3%
18 | CCNc1cc2c(nn1)CCN(C(=O)c1ccc3cc[nH]c3c1)C2 | 0.8681%
19 | Cc1occc1C(=O)NCC(=O)N1CCCC(c2ccccc2)CC1 (stereo not given) | 4.823%
20 | CS(=O)(=O)NCCC(=O)N1CCN(S(=O)(=O)c2ccc(Br)cc2)CC1 | 3.27%
21 | Cc1cnn(CC2CN(Cc3nnc(-c4ccccc4)o3)CCO2)c1 (stereo not given) | 113.1%
22 | COc1ccccc1CN1CCC(Cc2cnc(CN(C)C)cn2)CC1 | 110%
23 | CCC(Nc1nccc(C2CCCC2)n1)c1ncccc1C (stereo not given) | -9.409%
24 | Cc1ccc(CC2COCCN(S(=O)(=O)c3ccccc3)C2)nc1 (stereo not given) | 86.08%
25 | O=C1CCCN1CC1CCCCN1C(=O)Nc1cccc(F)c1 (stereo not given) | -9.718%
26 | CC(C)NC(=O)c1sc2ccccc2c1[C@H]1CC[C@H](CN)CC1.Cl | 141.4%
27 | Cn1ncnc1-c1ccnc(N2CCC(C(O)c3cccs3)CC2)n1 (stereo not given) | -11.63%

Row | SMILES | Percent Effect
28 | Cn1ncc2c1CCCC2NCc1cnc(-c2ccccc2)nc1 (stereo not given) | -0.06204%
29 | CCN1CCN(S(=O)(=O)c2c[nH]c(C(C)C)n2)c2ccccc21 | -17.2%
30 | CC(C)OCCN1CCC(N2CCN(C)C2=O)CC1 | 7.095%
31 | COCCNC(=O)c1cc(COc2cncc(Cl)c2)on1 | 6.247%
32 | CC(C)S(=O)(=O)NCc1cccnc1Oc1ccc(F)cc1F | -8.317%
33 | CC1(C(=O)N2CCN(c3ncccn3)CC2)CNCCO1 (stereo not given) | 48.6%
34 | O=C(Cc1ccsc1)N1CCCC(c2cc(C(F)F)n3ncnc3n2)C1 (stereo not given) | 112.3%
35 | COCc1nc(CNC2CCSCC2)no1 | -3.755%
36 | Cc1[nH]c2c(C)ccc(C)c2c1CC(=O)NCCNc1cccnc1 | 0.5336%
37 | Cn1cc(C(=O)CC2CCCN2C(=O)c2cncc3ccccc23)cn1 (stereo not given) | 0.2394%
38 | CCOCC(=O)NCCc1nc(C)cc(C(F)(F)F)n1 | 110.5%
39 | O=C(NCCNc1cnccn1)N1CCCCCC1 | 67.88%
40 | Cn1cc(C(=O)Nc2cccc(-c3ccc4c(c3)CCO4)n2)ccc1=O | 14%
41 | c1ccc(O[C@H]2COCCN(CC3CC3)C2)cc1 | -13.37%
42 | Cc1ccc(C(C)NC(=O)N2CCN(C(=O)CC(F)(F)F)CC2)o1 (stereo not given) | -14.24%
43 | CCCc1cc(C(=O)N2CCOC(c3nc(-c4cccs4)no3)C2)no1 (stereo not given) | 6.079%
44 | CC(C)c1noc(C[S+]([O-])CC(=O)Nc2cc(F)ccc2F)n1 (stereo not given) | -11.5%
45 | CC1=C(C(=O)N(C)Cc2n[nH]c3c2CCCCC3)C(C)NC(=O)N1 (stereo not given) | 97.58%
46 | COc1cccc(OCC2CCCN(C(=O)c3ncoc3C3CC3)C2)c1 (stereo not given) | -37.79%
47 | CCC(CNC(=O)c1nc(=O)[nH][nH]1)Oc1cccc(F)c1 (stereo not given) | 12.08%
48 | CCc1c(C)sc2ncnc(N3CC[C@@H](N4CCC(O)CC4)[C@H](O)C3)c12 | -2.578%
49 | Cc1c(C(=O)OCC2CC(=O)N(c3ccccc3)C2)cnn1C(C)C (stereo not given) | 4.999%
50 | O=C1CNc2ncnc(Nc3cnn(Cc4ccccc4F)c3)c2N1 | 112.6%
51 | O=C(NCCCO)C1(CC2CC(c3ccc(F)cc3)=NO2)CCOCC1 (stereo not given) | 116.1%
52 | CCNc1ncc(C(=O)NCCNc2ccncc2C)cn1 | 11.05%
53 | Cc1ncc2c(c1CNC(=O)C1(c3ccc(F)cc3)CC1)CCNC2 | 13.15%
54 | COc1ccc(NC2CCN(C3CC3)C2=O)cn1 (stereo not given) | -16.66%

Row | SMILES | Percent Effect
55 | C[C@@H](CO)Nc1cc(-c2cn[nH]c2)ncn1 | 112.5%
56 | NC1(CN2CCOCC2)CCCCC1 | 80.74%
57 | CCn1c(N)nc2cc(C(=O)N3CCCN(C)CC3)cnc21 | -5.515%
58 | COc1ccc(CC(=O)NCCn2nc3ccccn3c2=O)cc1 | 7.031%
59 | Cc1ccc(C(=O)N2CCCn3nc(CCC(=O)O)cc3C2)cc1Cl | 11.92%
60 | CCc1cnc(CNc2ccc(C(=O)NCc3ccco3)cc2C)o1 | 4.048%
61 | COc1cc(C)c(C2CC(=O)NCc3nc4sccn4c32)cc1C (stereo not given) | -46.51%
62 | CN(Cc1ccsc1)C(=O)c1nc(N2CCCCC2)ncc1Cl | 3.668%
63 | CN(C)CCN1CC2(CCCN(c3ncc(Cl)cc3F)C2)CCC1=O (stereo not given) | 4.533%
64 | CCc1ccc2nc(C)cc(C(=O)NC3CCCCNC3=O)c2c1 (stereo not given) | -55.41%
65 | O=C1CCCN1Cc1nnc2n1CCN(Cc1ccco1)C2 | 88.52%
66 | Cc1ccc(CNC(=O)NCC(=O)NC(C)(C)C)c(N2CCCC2)c1 | 2.082%
67 | COC(=O)CCNC(=O)c1c[nH]cc1-c1cccc(OC)c1 | 3.352%
68 | CC(C(=O)NCc1ccc(-n2cncn2)nc1)S(C)(=O)=O (stereo not given) | -11.84%
69 | Cc1cnn(CCNCc2cccnc2)c1 | -0.61%
70 | Cc1ccc(CN2CCN(Cc3nccn3C)[C@H]3CS(=O)(=O)C[C@H]32)o1 | 91.25%
71 | Cc1ccnc(C(NC(=O)c2ncoc2C)C2CC2)n1 (stereo not given) | -4.451%
72 | CCC(NC(=O)CC(F)(F)F)c1ccccc1OCC(=O)N1CCCC1 (stereo not given) | -4.718%
73 | CCOCCCNC(=O)C1(C)CCC(=O)N1c1ccccc1F (stereo not given) | 110.1%
74 | Cc1c(F)cc(C(=O)O)cc1S(=O)(=O)Nc1cccc(C(F)F)c1 | -21.42%
75 | CCN(CC)C(=O)c1cc(C2CCCN2C)ccn1.O=CO (stereo not given) | -4.853%
76 | Cc1ccc(CN2CC[C@@H](N3CCOCC3)[C@@H]2Cc2cccnc2)o1.O=C(O)C(F)(F)F.O=C(O)C(F)(F)F.O=C(O)C(F)(F)F | -6.789%
77 | O=C1CN(Cc2nnc(-c3ccc(Br)o3)o2)CCN1 | -7.381%
78 | O=C(NCC1CC1)c1ccc(NC(=O)c2ccco2)cc1 | 109.6%
79 | Cc1ccc(N2C[C@H]3CCC[C@@]3(COc3cccnc3)C2)nn1.O=C(O)C(F)(F)F.O=C(O)C(F)(F)F | -0.008691%
80 | CCN1CCN(C(=O)C2CCCc3[nH]ncc32)CC1 (stereo not given) | -17.44%
81 | COc1ncccc1NC(=O)N1CCOCC1C (stereo not given) | 13.85%

Row | SMILES | Percent Effect
82 | O=C1CC(c2ccc(F)cc2)Cc2[nH]c(=O)c(C(=O)O)cc21 (stereo not given) | -7.153%
83 | CC(C)N(C)Cc1cncc2c1CCN(C(=O)c1cccc(C#N)c1)C2.Cl.Cl | -11.44%
84 | Cc1ccc(C(=O)N2CC(c3cccnc3)C2)cc1N1CCNC1=O | -5.741%
85 | Cc1nc(-c2cccc(C(=O)O)c2)c[nH]1 | 12.51%
86 | c1ccc(CN2CCN(Cc3cscn3)CC2)cc1 | 8.549%
87 | NC(=O)CN1CCCC(C(=O)N2CCC(Oc3ncccn3)CC2)C1 (stereo not given) | -4.684%
88 | CC(=O)N1CCN(C(=O)NCCCN(C)S(C)(=O)=O)CC1 | -13.58%
89 | N#CC1(NC(=O)c2nccc3ccccc23)CCSCC1 | -2.14%
90 | Cc1ccc(CN2CCCC3(COCCN(Cc4c[nH]nn4)C3)C2)o1.O=C(O)C(F)(F)F.O=C(O)C(F)(F)F (stereo not given) | -14.33%
91 | COc1cccc2c1OCC(NC(=O)NCCc1ccccn1)C2 (stereo not given) | 120.5%
92 | O=S(=O)(c1ccccc1)N1CCCC1c1cc[nH]n1 (stereo not given) | 100.7%
93 | COc1cc(C(=O)N2CCCC(n3cncn3)C2)ccc1C (stereo not given) | 123.7%
94 | CN(CCCNC(=O)c1ccccc1F)CC(F)(F)F | 0.1047%
95 | Cn1cc(Br)cc(NC(=O)CC(C)(C)C)c1=O | 3.241%
96 | CCc1cc(=O)[nH]c2nnc(SCC(=O)NC)n12 | -1.194%
97 | O=C(NCc1ccco1)[C@@H]1C[C@H]2OCC[C@H]2N(c2ncc(F)cn2)C1 | 12.25%
98 | O=C(NCc1ccco1)c1cccc(CN2CCCC2CO)c1 (stereo not given) | -23.86%
99 | COCCN(Cc1nccs1)c1nc2c(s1)c(C)nn2C | -7.769%
100 | CCc1noc(CN2CCN(C(=O)N(C)C)CC2)n1 | -9.661%
101 | CCn1nc(C)cc1C(=O)N1CCCN(CCCc2ccccc2)CC1 | 0.5946%
102 | CCOc1cc(C)ccc1NC(=O)N(C)Cc1cnn(C)c1 | 5.553%
103 | CC(C)C(=O)N1CCC(c2nc3ccccn3c2NC(C)(C)C)CC1 | 120.3%
104 | CC(=O)N[C@@H](CC(C)C)C(=O)N1CCC(n2cc(C(C)(C)N)nn2)CC1 | 10.18%
105 | CNC(=O)c1cc2c(nc1NCC(C)C)CCN(S(C)(=O)=O)CC2 | -6.713%
